Results filed as inconclusive are left out. A number with no mark means an inactive call. Calls of active or inactive are those of the source. The call rests on the fitted dose curve; in most records, active means well fitted cell-killing curve with a large enough effect; inconclusive means small, poorly fitted or top-dose-only effect, or effect the other way; inactive means no such curve, though single readings can be large or run the other way.
Experiment: Quantitative High-Throughput drug screen in 47 multiple myeloma cell lines against the NCATS MIPE library collection: JJN3_DSMZ cell viability assay (AID 1918966; further: nearly all actives have a fitted effect of over 50% in size)
Details: JJN3 myeloma cells viability, CellTiter-Glo ATP, 48 h; series mostly up to 45.8 µM; viability, % of DMSO: at the top concentration
Method in brief: (§1)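 Luminescent ATP measurement with CellTiter-Glo gives viability, scaled between DMSO-only wells (100%) and media-only wells (0%). Cells, 500 per well, faced library compounds for 48 hours at 37C.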
Potency means the concentration at half of the fitted maximal effect.

Row | Compound | Potency | viability, % of DMSO
1 | C[C@@H](O)[C@H]1C(=O)N2C(C(=O)OCOC(=O)C(C)(C)C)=C(SC3CN(C4=NCCS4)C3)[C@H](C)[C@H]12 | 16.6 µM (active) | 
2 | N#CC(c1ccnc(NCCc2cccnc2)n1)c1nc2ccccc2s1 (stereo not given) | 10.5 µM (active) | 
3 | CC1(C)OC2CC3C4CC(F)C5=CC(=O)C=CC5(C)C4C(O)CC3(C)[C@]2(C(=O)CO)O1 (stereo not given in full) |  | 137%
4 | CC[C@H](C)C(=O)O[C@H]1C[C@H](O)C=C2C=C[C@H](C)[C@H](CC[C@@H](O)C[C@@H](O)CC(=O)O)[C@H]21 |  | 115%

Experiment: Quantitative High-Throughput drug screen in 47 multiple myeloma cell lines against the NCATS MIPE library collection: H1112_PLB cell viability assay (AID 1918967; further: nearly all actives have a fitted effect of over 30% in size)
Details: H1112 myeloma cells viability, ATP luminescence, 48 h; series mostly up to 45.8 µM; viability: at the top concentration
Method in brief: as §1

Row | Compound | Potency | viability
5 | CCc1cccc(CC)c1NC(=O)N1Cc2[nH]nc(NC(=O)c3ccc(N4CCN(C)CC4)cc3)c2C1 | 20.9 µM (active) | 
6 | C[C@@H](NC(=O)c1ncnc(N)c1Cl)c1ncc(C(=O)Nc2cc(C(F)(F)F)c(Cl)cn2)s1 | 16.6 µM (active) | 
7 | NC1(C(=O)N[C@@H](CCO)c2ccc(Cl)cc2)CCN(c2ncnc3[nH]ccc23)CC1 | 7.43 µM (active) | 
8 | CC(C)=CCCC(C)=CCCC(C)=CCCC(C)=CCCC(C)=CCCC(C)=CCCC(C)=CCCC(C)=CCCC(C)=CCO |  | 110%
9 | c1ccc(-c2oc3ncnc(NC[C@@H]4CCCO4)c3c2-c2ccccc2)cc1 |  | 84.3%
10 | CCCCCOC(=O)Nc1nc(=O)n([C@@H]2O[C@H](C)[C@@H](O)C2O)cc1F (stereo not given in full) |  | 78.6%
11 | Nc1[nH]nc2nnc(-c3c(-c4ccccc4)nn4ccccc34)cc12 | 4.18 µM (active) | 
12 | CCOC(=O)[C@H](CCc1ccccc1)N[C@@H](C)C(=O)N1CCCC1C(=O)O (stereo not given in full) |  | 113%
13 | CCCCC(F)(F)[C@@]1(O)CC[C@H]2[C@H](CC(=O)[C@@H]2CCCCCCC(=O)O)O1 |  | 119%
14 | Cc1nc2c([nH]1)CCN(C(=O)c1ccc(NC(=O)c3ccccc3-c3ccccc3)cc1)c1ccccc1-2 |  | 83.4%
15 | CCN(CC)CCCCNc1nc2cc(Cl)c(Cl)cc2nc1-c1ccc(-c2cccs2)s1 | 7.43 µM (active) | 
16 | COc1cc(CNC(=O)CCCCC=CC(C)C)ccc1O |  | 92.5%
17 | CC1CCN(c2cc(N3CCN(C)CC3)ccc2NC(=O)c2cc(C#N)c[nH]2)CC1 |  | 116%
18 | Cc1cn([C@@H]2C[C@@H](O)[C@H](CO)O2)c(=O)[nH]c1=O |  | 106%
19 | Cc1cccc(-c2[nH]c(C(C)(C)C)nc2-c2ccc3c(c2)OCO3)n1 | 1.32 µM (active) | 
20 | CCCCC[C@H](O)C=C[C@H]1[C@H](O)CC(=O)[C@H]1CCCCCCC(=O)O |  | 102%
21 | C[C@@H](O)[C@H]1C(=O)N2C(C(=O)OCOC(=O)C(C)(C)C)=C(SC3CN(C4=NCCS4)C3)[C@H](C)[C@H]12 |  | 83.2%
22 | N#CC(c1ccnc(NCCc2cccnc2)n1)c1nc2ccccc2s1 (stereo not given) | 18.7 µM (active) | 
23 | C[C@@H]1CCO[C@H]2Cn3cc(C(=O)NCc4ccc(F)cc4F)c(=O)c(O)c3C(=O)N12 |  | 104%
24 | CC[C@H](C)C(=O)O[C@H]1C[C@H](O)C=C2C=C[C@H](C)[C@H](CC[C@@H](O)C[C@@H](O)CC(=O)O)[C@H]21 |  | 96.7%
25 | CN1CC(=O)N2C(Cc3c([nH]c4ccccc34)[C@H]2c2ccc3c(c2)OCO3)C1=O (stereo not given in full) |  | 82.1%
26 | COc1cc2ncn(-c3cc(OCc4ccccc4S(C)(=O)=O)c(C#N)s3)c2cc1OC | 3.72 µM (active) | 

Experiment: Quantitative High-Throughput drug screen in 47 multiple myeloma cell lines against the NCATS MIPE library collection: Karpas25_ECACC cell viability assay (AID 1918968; further: nearly all actives have a fitted effect of over 35% in size)
Details: Karpas25 myeloma viability, CellTiter-Glo ATP, 48 h; series mostly up to 45.8 µM; viability (% of control): at the top concentration
Method in brief: as §1

Row | Compound | Potency | viability (% of control)
27 | CCc1cccc(CC)c1NC(=O)N1Cc2[nH]nc(NC(=O)c3ccc(N4CCN(C)CC4)cc3)c2C1 | 13.2 µM (active) | 
28 | CCNC(=O)c1noc(-c2cc(C(C)C)c(O)cc2O)c1-c1ccc(CN2CCOCC2)cc1 | 0.0332 µM (active) | 
29 | Cc1cc(C(C)Nc2ccccc2)c2nc(N3CCOCC3)cc(=O)n2c1 (stereo not given) | 4.18 µM (active) | 
30 | NC1(C(=O)N[C@@H](CCO)c2ccc(Cl)cc2)CCN(c2ncnc3[nH]ccc23)CC1 | 0.418 µM (active) | 
31 | CC(C)=CCCC(C)=CCCC(C)=CCCC(C)=CCCC(C)=CCCC(C)=CCCC(C)=CCCC(C)=CCCC(C)=CCO |  | 121%
32 | CCCCCOC(=O)Nc1nc(=O)n([C@@H]2O[C@H](C)[C@@H](O)C2O)cc1F (stereo not given in full) | 18.7 µM (active) | 
33 | Nc1[nH]nc2nnc(-c3c(-c4ccccc4)nn4ccccc34)cc12 | 1.66 µM (active) | 
34 | CCOC(=O)[C@H](CCc1ccccc1)N[C@@H](C)C(=O)N1CCCC1C(=O)O (stereo not given in full) |  | 117%
35 | O=C(Nc1cccc(C(F)(F)F)c1)Nc1cc(S(=O)(=O)NC2CC2)ccc1-c1ccsc1 | 26.4 µM (active) | 
36 | CCN(CC)CCCCNc1nc2cc(Cl)c(Cl)cc2nc1-c1ccc(-c2cccs2)s1 | 8.33 µM (active) | 
37 | COc1cc(CNC(=O)CCCCC=CC(C)C)ccc1O |  | 89.4%
38 | Cc1cccc2c1CC[C@H](CN1CCC(c3c(Cl)cccc3Cl)CC1)C[C@@H]2O | 18.7 µM (active) | 
39 | O=S(=O)(O)c1ccc2cc(N=Nc3cc(S(=O)(=O)O)c4cccnc4c3O)ccc2c1 |  | 84.8%
40 | CC1CCN(c2cc(N3CCN(C)CC3)ccc2NC(=O)c2cc(C#N)c[nH]2)CC1 |  | 126%
41 | Cc1cn([C@@H]2C[C@@H](O)[C@H](CO)O2)c(=O)[nH]c1=O |  | 91.9%
42 | Cc1cccc(-c2[nH]c(C(C)(C)C)nc2-c2ccc3c(c2)OCO3)n1 | 0.526 µM (active) | 
43 | CCCCC[C@H](O)C=C[C@H]1[C@H](O)CC(=O)[C@H]1CCCCCCC(=O)O | 23.5 µM (active) | 
44 | N#CC(c1ccnc(NCCc2cccnc2)n1)c1nc2ccccc2s1 (stereo not given) | 7.43 µM (active) | 
45 | CC1(C)OC2CC3C4CC(F)C5=CC(=O)C=CC5(C)C4C(O)CC3(C)[C@]2(C(=O)CO)O1 (stereo not given in full) | 0.0833 µM (active) | 
46 | C[C@@H]1CCO[C@H]2Cn3cc(C(=O)NCc4ccc(F)cc4F)c(=O)c(O)c3C(=O)N12 | 18.7 µM (active) | 
47 | CCN1C[C@H](C)n2c(c(O)c3c(=O)n(Cc4ccc(F)c(Cl)c4)nc(C(=O)NC)c32)C1=O |  | 96%
48 | CNC(=O)c1cc(Oc2ccc(NC(=O)Nc3ccc(Cl)c(C(F)(F)F)c3)c(F)c2)ccn1 | 2.64 µM (active) | 
49 | CC[C@H](C)C(=O)O[C@H]1C[C@H](O)C=C2C=C[C@H](C)[C@H](CC[C@@H](O)C[C@@H](O)CC(=O)O)[C@H]21 |  | 103%
50 | Cc1ccccc1C(=O)c1ccc(Nc2ccc(Br)cc2N)cc1Cl | 18.7 µM (active) | 
